Experimental findings from PubChem BioAssay (NCATS) are described below.

“And” between values parts separate entries of the source, which are not always exact repeats. Equal values may be shown once. Records with an inconclusive call do not appear. A number with no mark means an inactive call. The source made the active and inactive calls. Calls come from the whole dose curve; as a rule, active = well fitted curve in the direction sought with a large enough effect; inconclusive = small, poorly fitted or top-dose-only effect, or another doubt; inactive = no such curve, though single readings can be large or run the other way.
% is set by controls: 0 for no effect and ±100 for the full control effect; potency is the fitted concentration of half-maximal effect.

This assay in a line: qHTS Assay for Identifying Gametocytocidal Compounds (AID 743244).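 For max response: actives lower the fluorescent signal which means gametocytes are killed.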 Particulars: P. falciparum 3D7 stage III-V gametocytes, alamarBlue, 72 h; max response: active compounds read low. In a few lines: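 Fluorescence at Ex 525/Em 598 nm, recorded 24 h after alamarBlue addition, reports residual metabolic activity of 3D7 gametocytes (stages III–V) following 72 h compound exposure at 37 °C, 5% CO2.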
A general note: In qHTS, concentration-response curves come from the screen itself.
Consider `Cn1c(=O)c2[nH]c(-c3ccccc3)nc2n(C)c1=O`, for which the max response was 16.2%.
On the same count and under the same terms, with `Ic1ccc(N2CCN(Cc3c[nH]c4ncccc34)CC2)cc1` the figure was 5.54%; with `O=C(O)Cc1ccc(-c2ccccc2)cc1`, -0.327%.
On the same count and under the same terms, the figure for `CSc1ccccc1N1CCN(CCCCCC(=O)NC2CCCc3ccccc32)CC1` (stereo not given) is 6.9%.
Same read-out and setting: with `CC1(C)CCC=[N+]1[O-]` the figure was 7.42%; with `O=c1[nH]c2cc([N+](=O)[O-])c([N+](=O)[O-])cc2[nH]c1=O`, 23.7%.
On to `CCOc1ccc2nc(S(N)(=O)=O)sc2c1`, for which the max response was 10.4%.
Same read-out and setting: with `O=C(O)COc1ccc(C(=O)c2cccs2)c(Cl)c1Cl` the figure was -3.69% and 20.3%.
Consider `COC1=C(OC)C(=O)c2ccccc2C1=O`, for which the Potency is 3980 nM (active).
Take `OC[C@H]1O[C@@H](n2cnc3c(NC4CCCCC4)ncnc32)[C@H](O)[C@@H]1O`: the max response is 8.7%.
As for `CC1(C)[C@@H](O[C@H]2O[C@H](C(=O)O)[C@@H](O)[C@H](O)[C@H]2O[C@@H]2O[C@H](C(=O)O)[C@@H](O)[C@H](O)[C@H]2O)CC[C@]2(C)[C@H]3C(=O)C=C4[C@@H]5C[C@@](C)(C(=O)O)CC[C@]5(C)CC[C@@]4(C)[C@]3(C)CC[C@@H]12`, the max response is 1.42% and -3.92%.
Still for that read-out and setting: the figure for `Cc1ccccc1CNc1ncnc2c1ncn2C1OC(CO)C(O)C1O` (stereo not given) is 21.1%.
Regarding `Cc1ccc(O)c(N=Nc2ccccc2)n1`, the Potency is 2510 nM (active).
`S=C(S)OC1CC2CC1C1CCCC21` (stereo not given): the max response is 22.6%.
Take `COC(=O)c1c(C)[nH]c(C)c1C(=O)c1ccccc1Cc1ccccc1`: the max response is -0.767%.
On the same count and under the same terms, the figure for `CCNC(=O)[C@H]1O[C@@H](n2cnc3c(N)nc(NCCc4ccc(CCC(=O)O)cc4)nc32)[C@H](O)[C@@H]1O` is -4.57%; for `NC(=O)C(=O)O` it is 24.1%.
Still for that read-out and setting: with `N[C@@H](CC(=O)O)C(=O)O` the figure was 20.5%.
The same measure, in the same setting: with `CN1CCN(c2cc3c(nn2)Oc2ccccc2N3C)CC1` the figure was -7.02%; with `NCCNC(=O)c1ncsc1-c1cccc(F)c1`, 3.56%.
With `O=C(O)CC[C@@H](C(=O)O)N1C(=O)c2ccccc2C1=O`, the max response was -10.9%.
The same measure, in the same setting: the figure for `CCCSc1ccc2nc(NC(=O)OC)[nH]c2c1` is 0.499%.
For the compound `Cc1cc(NC2CCCCC2)nc(-n2nc(C)cc2C)n1`, the Potency is 1180 nM (active).
Turning to `COc1cc(C(O)CO)ccc1OS(=O)(=O)O` (stereo not given), the max response was 2.33%.
Turning to `Cn1ncc(S(=O)(=O)Cc2ccccc2)c(Br)c1=O`, the max response is 25.3%.
On the same count and under the same terms, with `CNC(=O)[C@H]1O[C@@H](n2cnc3c(NCc4cccc(I)c4)ncnc32)[C@H](O)[C@@H]1O` the figure was 55.6%; with `OC[C@H]1O[C@@H](n2cnc3c(Nc4ccccc4)ncnc32)[C@H](O)[C@@H]1O`, -5.57%; with `C[C@H](O)[C@H](O)[C@H]1CNc2nc(N)[nH]c(=O)c2N1`, -5.73%.
`CN1CCc2cccc3c2C1Cc1ccc(O)c(O)c1-3` (stereo not given): the Potency was 562 nM (active).
For the compound `COC(=O)[C@H]1[C@H]2C[C@@H]3c4[nH]c5cc(OC)ccc5c4CCN3C[C@H]2C[C@@H](OC(=O)/C=C/c2cc(OC)c(OC)c(OC)c2)[C@@H]1OC`, the max response was -0.068%.
The same measure, in the same setting: the figure for `CC(=O)SCC[N+](C)(C)C` is 9.88%; for `NC(CCCP(=O)(O)O)C(=O)O` (stereo not given) it is 8.77%.
For `O=Nc1ccc2oc(=O)ccc2c1`, the Potency is 1780 nM (active).
In the case of `CC1OC1P(=O)(O)O` (stereo not given), the max response was -9.6%.
Still for that read-out and setting: with `Nc1ncnc2c1ncn2[C@@H]1O[C@H](COP(=O)(O)OP(=O)(O)OP(=O)(O)OP(=O)(O)OC[C@@H]2O[C@H](n3cnc4c(N)ncnc43)[C@@H](O)[C@H]2O)[C@@H](O)[C@H]1O` the figure was 11.9%.
